Potency data for 25 compounds are collected here from PubChem BioAssay (NCATS).

Records with an inconclusive call do not appear. Some structures have more than one record in an assay (separate samples or runs), and their calls can disagree. Activity calls are given as the source filed them. Unless noted, the call rests on the fitted dose curve; in most records, active means well fitted curve in the direction sought with a large enough effect; inconclusive means small, poorly fitted or top-dose-only effect, or another doubt; inactive means no such curve, though single readings can be large; an effect the other way counts as inactive or inconclusive.

Assay [1] is described as follows: qHTS for Inhibitors of Plasmodium falciparum (GB4) proliferation (AID 504315). Further: nearly all actives have a fitted effect of over 50% in size. Further: potency means the concentration at half of the fitted maximal effect. An outline of the steps:
(§1)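 Parasite growth measured as SYBR Green DNA fluorescence (ex 485, em 535 nm) after overnight lysis following 72 h culture at 37 °C, 0.3% parasitemia, 2.5% hematocrit. Values normalized against DMSO and 0.29 uM artemisinin controls, with plate-stack correction.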

A short description of assay [2]: qHTS for Inhibitors of Plasmodium falciparum (7G8) proliferation (AID 504316). Further: nearly all actives have a fitted effect of over 65% in size. Further: potency means the concentration at half of the fitted maximal effect. The essentials:
as §1

A short description of assay [3]: qHTS for Inhibitors of Plasmodium falciparum (CP250) proliferation (AID 504320). The essentials: as §1
Assay [4] has as its target Atrial natriuretic peptide receptor 1 (Homo sapiens) (UniProt P16066). Kind of assay: Natriuretic polypeptide receptor (hNpr1) antagonism - Pilot CMLD screen (AID 1347052; calls by dose curve;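 further: cGMP level read as GloSensor luciferase luminescence after agonist stimulation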; further: potency means the concentration at half of the fitted maximal effect).
Assay [5] in a line: qHTS for Inhibitors of Plasmodium falciparum (HB3) proliferation (AID 504318). Further: nearly all actives have a fitted effect of over 60% in size. Further: potency means the concentration at half of the fitted maximal effect. An outline of the steps:
as §1
(In general: In qHTS, concentration-response curves come from the screen itself.)

Atrial natriuretic peptide receptor 1 (Homo sapiens), sequence (P16066 whole entry, looked up): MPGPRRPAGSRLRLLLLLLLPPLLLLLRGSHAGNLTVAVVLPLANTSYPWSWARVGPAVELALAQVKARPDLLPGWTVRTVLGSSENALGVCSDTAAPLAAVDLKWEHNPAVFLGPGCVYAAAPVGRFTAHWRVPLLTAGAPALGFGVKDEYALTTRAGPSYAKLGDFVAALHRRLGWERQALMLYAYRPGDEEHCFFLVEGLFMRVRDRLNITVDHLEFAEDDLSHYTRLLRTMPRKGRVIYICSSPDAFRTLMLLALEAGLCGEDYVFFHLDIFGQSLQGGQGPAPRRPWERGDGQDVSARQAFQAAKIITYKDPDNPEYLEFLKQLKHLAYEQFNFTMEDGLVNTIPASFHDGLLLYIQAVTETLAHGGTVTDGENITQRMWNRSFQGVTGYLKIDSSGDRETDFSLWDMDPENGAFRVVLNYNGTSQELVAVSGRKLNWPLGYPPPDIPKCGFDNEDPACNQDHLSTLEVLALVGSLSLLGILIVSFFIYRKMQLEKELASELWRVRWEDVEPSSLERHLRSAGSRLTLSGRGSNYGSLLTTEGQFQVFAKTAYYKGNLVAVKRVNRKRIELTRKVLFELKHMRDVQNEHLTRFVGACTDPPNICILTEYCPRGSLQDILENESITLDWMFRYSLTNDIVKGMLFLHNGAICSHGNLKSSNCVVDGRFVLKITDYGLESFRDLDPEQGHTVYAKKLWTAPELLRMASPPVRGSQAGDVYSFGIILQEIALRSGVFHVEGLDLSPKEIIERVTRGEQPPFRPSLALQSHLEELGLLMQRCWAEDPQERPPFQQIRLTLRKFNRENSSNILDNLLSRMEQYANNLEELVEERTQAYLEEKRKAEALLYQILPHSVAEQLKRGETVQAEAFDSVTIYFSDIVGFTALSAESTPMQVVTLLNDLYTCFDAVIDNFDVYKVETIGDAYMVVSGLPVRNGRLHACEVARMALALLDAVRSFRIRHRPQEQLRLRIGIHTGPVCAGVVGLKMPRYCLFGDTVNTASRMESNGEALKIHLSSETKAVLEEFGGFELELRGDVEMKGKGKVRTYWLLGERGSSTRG

Regarding `COC(=O)C(=Cc1cc(Br)c(OC)c(Br)c1)C(=O)OC`, the Potency result in assay [1], in assay [2], in assay [3] and in assay [4] was “inactive” throughout.
`CC(C)=CCCC(C)=CCON=C1C[C@@H](O)[C@@H](O)[C@@H]2[C@H]3C(=O)N(c4ccc(F)cc4F)C(=O)[C@@H]3CC[C@H]12`: the Potency entry in assay [1], in assay [5], in assay [3] and in assay [4] was “inactive” each time.
With `CCc1cc2c(nc1CC)CCN(CCC(C)=NOC[C@@H](O)COCc1ccco1)C2`, the Potency entry in assay [1], in assay [3] and in assay [4] was “inactive” throughout. Besides, in assay [2], the Potency was 1.51 µM (active).
In the case of `COC1=C[C@H](C(=O)N[C@H]2CCCC[C@H]2NC(C)=O)[C@H](C)[C@@H](c2ccccc2)CC1=O`, the Potency result in assay [1], in assay [2], in assay [3] and in assay [4] was “inactive” in each case.
With `COc1cc2c(c(OC)c1OC)CC(C)=C(C)CC2NC(=O)C(F)(F)F` (stereo unspecified), the Potency result in assay [1], in assay [5], in assay [3] and in assay [4] was “inactive” in each case.
On to `CCN1C(=NCc2cccc(C(F)(F)F)c2)NC(c2cccc(C(F)(F)F)c2)C(C(=O)OC)=C1C` (stereo unspecified), for which the Potency in assay [1] is 0.0953 µM (active). In addition, the Potency result in assay [5] and in assay [4] was “inactive” throughout.
For the compound `COC(=O)CCC(=O)OC1(C)C(=O)C=C2C=C(C3CC3)OC=C2C1=O` (stereo unspecified), the Potency result in assay [1], in assay [5] and in assay [4] was “inactive” throughout.
As for `COc1ccc(-c2nc(-c3ccccc3)c(NC(C)(C)C)o2)cc1`, the Potency in assay [1] was 1.69 µM (active) and inactive; in assay [5], 2.13 µM (active) and inactive. Moreover, the Potency entry in assay [4] was “inactive”.
For `CCCNC(=O)OC[C@H]1O[C@H](CCON=C(C)CCC(=O)OC[C@H]2O[C@H](C#Cc3ccccc3)C=C[C@H]2Oc2ccc(C)cc2)C=C[C@H]1Oc1ccc(OC)cc1`, the Potency entry in assay [1], in assay [2], in assay [3] and in assay [4] was “inactive” throughout.
`COc1cccc([C@H]2Oc3ccc(OC)cc3C(=NO[C@H](C)c3cn([C@H](CO)Cc4ccccc4)nn3)[C@H]2O)c1`: the Potency entry in assay [1], in assay [5] and in assay [4] was “inactive” throughout.
For `CCN1C(=NCc2cccc(C(F)(F)F)c2)NC(c2cccc(F)c2)C(C(=O)OC)=C1C` (stereo unspecified), the Potency in assay [1] was 0.757 µM (active). Further, the Potency entry in assay [5] and in assay [4] was “inactive” throughout.
For the compound `CC(=O)[C@@H]1[C@@H](C)N(Cc2ccccc2)C(=O)N[C@H]1c1ccccc1`, the Potency result in assay [1], in assay [2], in assay [3] and in assay [4] was “inactive” throughout.
As for `CC1=C[C@@H](C)OC2(C1)C(=O)N(Cc1ccc(Br)cc1)c1cccc(Br)c12` (stereo partly specified), the Potency result in assay [1], in assay [2], in assay [3] and in assay [4] was “inactive” each time.
`COC(=O)[C@]1(CC=Cc2ccccc2)C=C[C@@H](C)[C@H](c2ccccc2Br)N1C(=O)C(F)(F)F`: the Potency in assay [1] was 1.69 µM (active); in assay [5], 1.9 µM (active). The Potency result in assay [4] was “inactive”.
Consider `COC(=O)CCCC1=CC2=C(c3ccccc3)C(=O)C(C)(OC(=O)C3CCCC3)C(=O)C2=CN1c1ccc(OC)cc1` (stereo unspecified), for which the Potency entry in assay [1], in assay [2], in assay [3] and in assay [4] was “inactive” in each case.
As for `c1ccc(CCc2nc(-c3ccccc3)oc2NC2CCCCC2)cc1`, the Potency entry in assay [1], in assay [5] and in assay [4] was “inactive” throughout.
Regarding `CCN1C(=NCCCOC(C)C)NC(c2ccccc2)C(C(=O)OC)=C1C` (stereo unspecified), the Potency entry in assay [1], in assay [5], in assay [3] and in assay [4] was “inactive” each time.
Take `COC(=O)C1=C(C(=O)OC)[C@@H]2N(C)c3ccc(OC)cc3[C@@]23C[C@@H](C(=O)OC)N(C(=O)NCCBr)C3=N1`: the Potency in assay [1] and in assay [5] was 2.13 µM (active) in each case. In addition, in assay [4], the Potency result is “inactive”.
For the compound `COc1ccc([C@]23Cc4ccccc4[C@H](O2)C2=C(O3)C(=O)c3ccccc3C2=O)cc1`, the Potency in assay [1] and in assay [2] was 1.69 µM (active) each time. Further, the Potency result in assay [3] and in assay [4] was “inactive” throughout.
Turning to `CCCCCCCC#Cc1ccccc1C=NS(=O)c1ccc(C)cc1` (stereo unspecified), the Potency result in assay [1], in assay [2], in assay [3] and in assay [4] was “inactive” in each case.
Take `COC(=O)N[C@H](C(C(=O)OC)=C(C)NCc1ccccc1)c1cccc(C)c1`: the Potency entry in assay [1], in assay [2], in assay [3] and in assay [4] was “inactive” throughout.
For `CCN1C(=O)[C@@H]2[C@H]3[C@H](O)[C@H](O)CC(=NOCC[C@@H]4C=C[C@H](OC(C)=O)[C@@H](COC(C)=O)O4)[C@@H]3CC[C@H]2C1=O`, the Potency entry in assay [1], in assay [2], in assay [3] and in assay [4] was “inactive” throughout.
On to `COc1cc(CO[C@H]2C=C[C@@H](c3ccccc3)O[C@H]2CO)cc(OC)c1`, for which the Potency result in assay [1], in assay [2], in assay [3] and in assay [4] was “inactive” each time.
In the case of `C=CCN=C1NC(c2cccc(F)c2)C(C(=O)OC)=C(C)N1Cc1ccccc1` (stereo unspecified), the Potency entry in assay [1], in assay [2], in assay [3] and in assay [4] was “inactive” each time.
On to `C[C@@H]1CC[C@H]2C(=O)N(Cc3ccccc3)C[C@H](O)CN2[C@@H]1c1ccc(Br)cc1`, for which the Potency in assay [1] is 1.69 µM (active); in assay [4] it was 2.99 µM (active). Further, in assay [3], the Potency result was “inactive”.
